Results reported in PubChem BioAssay.
For part of these data: Measured potencies and affinities stand elsewhere. Calls of active or inactive are those of the source. Unless noted, the rule behind the calls is not given here.

Legend:
[1] = antimalarial activity against Dd2 strain (AID 2302;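 active = growth inhibition above 50% at the single 2 µM test dose, taken to imply half-maximal potency below 2 µM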;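 note: 0% = DMSO untreated growth and 100% = chloroquine plus artemisinin killed control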); details: P. falciparum Dd2 in RBCs, LDH growth readout, 72 h; at 2 µM; hits give high values
[2] = HepG2 cytotoxicity, primary screen, cytotoxicity control for P. falciparum antimalarial project, cell-based, ATP luminescence (AID 2303;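 active = inhibition above 50%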;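 note: 0% = DMSO wells and 100% = digitonin-killed cells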); details: HepG2 viability, 24-48 h, at 10 µM, hits give high values
[3] = target: L-lactate dehydrogenase (Plasmodium falciparum (isolate CDC / Honduras)) (UniProt Q27743); test: PfLDH activity inhibition – cell lysate, 3D7 strain, counter-screen for P. falciparum growth inhibition project (AID 2304);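 note: 0% = vehicle and 100% = reference inhibitor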; details: P. falciparum 3D7 crude extract, LDH APAD/NBT absorbance; at 2 µM; hits give high values
[4] = inhibition of 3D7 malaria parasite growth – strain 3D7 (AID 2306);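 note: 0% = DMSO wells and 100% = chloroquine plus artemisinin control wells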; details: P. falciparum 3D7 erythrocytic growth, LDH absorbance, 72 h; at 2 µM; hits give high values
[5] = target: Calcium-dependent protein kinase 1 (Plasmodium falciparum (isolate 3D7)) (UniProt P62344); test: PfCDPK1 kinase inhibitors, biochemical, TCAMS library (AID 1159585; cut-off not given, nearly all actives have IC50 up to about 0.98 µM;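 note: inhibitors leave more ATP so luminescence rises with inhibition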); details: recombinant PfCDPK1, Kinase-Glo ATP depletion luminescence
[6] = target: Plasmodium falciparum protein kinase 6 (PK6, PF3D7_1337100) (UniProt Q8IDW1); test: PfPK6 kinase inhibitors, biochemical, TCAMS library (AID 1159586); details: recombinant PfPK6, Kinase-Glo ATP depletion luminescence
[7] = target: Protein kinase 7 (PK7), Plasmodium falciparum 3D7 (PF3D7_0213400) (UniProt Q7YTF7); test: inhibition of Plasmodium PK7 catalytic activity – biochemical, TCAMS antimalarial set, Kinase-Glo luminescence (AID 1159587); details: recombinant PfPK7, Kinase-Glo ATP depletion luminescence
[8] = target: Calcium-dependent protein kinase 4 (Plasmodium falciparum (isolate 3D7)) (UniProt Q8IBS5); test: PfCDPK4 kinase inhibitors, biochemical, TCAMS library (AID 1159588; cut-off not given, nearly all actives have IC50 up to about 0.91 µM); details: recombinant PfCDPK4, Kinase-Glo ATP depletion luminescence
Chain of Calcium-dependent protein kinase 4 (Plasmodium falciparum (isolate 3D7)) (Q8IBS5 whole entry, looked up): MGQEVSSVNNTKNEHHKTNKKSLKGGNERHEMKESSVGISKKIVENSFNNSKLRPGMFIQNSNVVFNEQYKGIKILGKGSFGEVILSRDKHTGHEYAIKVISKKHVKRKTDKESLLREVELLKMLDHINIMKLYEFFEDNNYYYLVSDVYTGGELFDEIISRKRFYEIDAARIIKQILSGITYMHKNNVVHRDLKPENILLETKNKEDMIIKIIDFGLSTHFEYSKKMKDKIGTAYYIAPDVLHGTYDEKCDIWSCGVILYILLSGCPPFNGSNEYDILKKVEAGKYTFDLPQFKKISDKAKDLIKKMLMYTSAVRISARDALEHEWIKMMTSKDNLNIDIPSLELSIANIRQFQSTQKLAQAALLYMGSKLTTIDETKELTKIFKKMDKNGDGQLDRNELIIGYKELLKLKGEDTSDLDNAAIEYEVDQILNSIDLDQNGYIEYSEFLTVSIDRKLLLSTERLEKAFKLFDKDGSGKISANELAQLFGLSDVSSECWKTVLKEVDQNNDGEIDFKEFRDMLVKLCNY

Chain of L-lactate dehydrogenase (Plasmodium falciparum (isolate CDC / Honduras)) (Q27743 whole entry, looked up): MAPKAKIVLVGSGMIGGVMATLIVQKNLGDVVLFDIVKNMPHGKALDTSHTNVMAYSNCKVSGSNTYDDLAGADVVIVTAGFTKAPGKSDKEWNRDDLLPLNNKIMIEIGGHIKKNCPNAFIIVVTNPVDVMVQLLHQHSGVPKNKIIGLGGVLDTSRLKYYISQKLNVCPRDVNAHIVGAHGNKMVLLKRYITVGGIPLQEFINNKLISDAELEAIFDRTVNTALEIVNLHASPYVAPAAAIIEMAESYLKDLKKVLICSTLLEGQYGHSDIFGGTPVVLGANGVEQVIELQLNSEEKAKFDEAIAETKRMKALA
Chain of Plasmodium falciparum protein kinase 6 (PK6, PF3D7_1337100) (Q8IDW1 1-305): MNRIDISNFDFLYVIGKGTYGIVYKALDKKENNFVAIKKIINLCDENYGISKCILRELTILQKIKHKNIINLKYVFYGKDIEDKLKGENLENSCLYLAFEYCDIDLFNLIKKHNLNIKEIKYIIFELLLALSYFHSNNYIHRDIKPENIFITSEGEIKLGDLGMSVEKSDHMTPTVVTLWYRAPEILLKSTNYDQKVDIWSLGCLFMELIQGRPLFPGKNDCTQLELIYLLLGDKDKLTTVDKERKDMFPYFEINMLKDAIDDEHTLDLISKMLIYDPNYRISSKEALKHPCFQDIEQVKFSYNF
Chain of Calcium-dependent protein kinase 1 (Plasmodium falciparum (isolate 3D7)) (P62344 whole entry, looked up): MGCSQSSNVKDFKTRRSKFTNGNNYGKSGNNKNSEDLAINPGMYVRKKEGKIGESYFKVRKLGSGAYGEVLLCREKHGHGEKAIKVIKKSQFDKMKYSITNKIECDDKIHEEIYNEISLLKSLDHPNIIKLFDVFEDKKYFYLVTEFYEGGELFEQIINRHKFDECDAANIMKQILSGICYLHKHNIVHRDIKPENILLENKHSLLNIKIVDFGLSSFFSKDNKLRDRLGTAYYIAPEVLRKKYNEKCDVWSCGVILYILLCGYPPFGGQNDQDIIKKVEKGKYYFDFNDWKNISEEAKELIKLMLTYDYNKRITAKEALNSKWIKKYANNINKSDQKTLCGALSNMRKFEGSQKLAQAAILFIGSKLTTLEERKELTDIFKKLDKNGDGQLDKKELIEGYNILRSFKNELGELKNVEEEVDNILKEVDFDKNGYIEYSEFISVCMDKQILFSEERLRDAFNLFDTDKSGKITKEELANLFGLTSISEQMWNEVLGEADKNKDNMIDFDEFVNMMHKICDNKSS
Chain of Protein kinase 7 (PK7), Plasmodium falciparum 3D7 (PF3D7_0213400) (Q7YTF7 1-343): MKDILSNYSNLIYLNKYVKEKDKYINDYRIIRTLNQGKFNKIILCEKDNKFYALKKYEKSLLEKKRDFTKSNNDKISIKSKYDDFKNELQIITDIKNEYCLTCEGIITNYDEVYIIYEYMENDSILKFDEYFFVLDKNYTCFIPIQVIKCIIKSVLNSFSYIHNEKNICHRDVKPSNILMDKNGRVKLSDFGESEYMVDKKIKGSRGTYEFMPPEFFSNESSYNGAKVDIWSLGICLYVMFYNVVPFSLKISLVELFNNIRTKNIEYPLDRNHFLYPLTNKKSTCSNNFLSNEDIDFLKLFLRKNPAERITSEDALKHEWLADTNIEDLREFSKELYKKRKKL

O=C(Nc1ccc(C(F)(F)F)cc1)NC1CCN(CCCCCNC(=O)[C@@H]2C[C@H]2c2ccc(Cl)c(Cl)c2)CC1
active: growth inhibition [4] 101%
inactive: growth inhibition [1] 45% | inhibition [2] 41% | inhibition [3] -7% | outcome [5] | outcome [6] | outcome [7] | outcome [8]

c1ccc(CCNCc2ccc(-c3ccc(CNCc4ccc5c(c4)OCO5)cc3)nc2)cc1
inactive: inhibition [2] 24% | inhibition [3] 5% | outcome [5] | outcome [6] | outcome [7] | outcome [8]
active: growth inhibition [1] 67% | growth inhibition [4] 94%

Cc1cc(C2CCN(CCCCNC(=O)c3ccc(NC(=O)c4ccc(Cl)cc4)cc3)CC2)c(C)cc1OCCN(C)C
inactive: inhibition [2] 18% | inhibition [3] -1% | outcome [5] | outcome [6] | outcome [7] | outcome [8]
active: growth inhibition [1] 77% | growth inhibition [4] 100%

OC(CNCc1ccccc1OCc1ccccc1)c1cc(C(F)(F)F)cc(C(F)(F)F)c1 (configuration not stated)
inactive: inhibition [2] 3% | inhibition [3] 3% | outcome [5] | outcome [6] | outcome [7] | outcome [8]
active: growth inhibition [1] 99% | growth inhibition [4] 100%

CCCCCCCNC(=O)NCC1CCCN(CCCCCNC(=O)/C=C/c2ccc(Cl)c(Cl)c2)C1 (configuration not stated)
inactive: growth inhibition [1] 7% | inhibition [3] -1% | outcome [5] | outcome [6] | outcome [7] | outcome [8]
active: inhibition [2] 98% | growth inhibition [4] 86%

COc1ccc(NC(=O)CSc2nc(-c3ccccc3Cl)ns2)cc1
active: growth inhibition [1] 75% | growth inhibition [4] 96%
inactive: inhibition [2] 11% | inhibition [3] 0% | outcome [5] | outcome [6] | outcome [7] | outcome [8]

CCOc1cc2c(cc1S(=O)(=O)c1ccc(COc3ccc(C(F)(F)F)cc3)cc1)CCN(C)CC2
inactive: growth inhibition [1] 14% | inhibition [2] 27% | inhibition [3] -5% | outcome [5] | outcome [6] | outcome [7] | outcome [8]
active: growth inhibition [4] 87%

O=C(Nc1cccc(CN2CCCN(Cc3ccsc3)CC2)c1)c1ccc(Cl)c(Cl)c1
active: growth inhibition [4] 98%
inactive: growth inhibition [1] 20% | inhibition [2] 36% | inhibition [3] 4% | outcome [5] | outcome [6] | outcome [7] | outcome [8]

CCCCOC(=O)C1=C(C)NC2=C(C(=O)CCC2)C1c1ccc(OC)c(Br)c1 (configuration not stated)
active: growth inhibition [1] 87% | growth inhibition [4] 93%
inactive: inhibition [2] 5% | inhibition [3] -4% | outcome [5] | outcome [6] | outcome [7] | outcome [8]

CC(CNC1CCN(CCn2c(=O)ccc3ccc(F)cc32)CC1)c1ccccc1 (configuration not stated)
active: growth inhibition [4] 85%
inactive: growth inhibition [1] 4% | inhibition [2] -12% | inhibition [3] -1% | outcome [5] | outcome [6] | outcome [7] | outcome [8]

O=C(C=Cc1ccc(Cl)c(Cl)c1)NCCCCCN1CCCC(CCCNS(=O)(=O)c2ccc(Br)cc2)C1 (configuration not stated)
inactive: growth inhibition [1] 5% | inhibition [2] 43% | inhibition [3] -2% | outcome [5] | outcome [6] | outcome [7] | outcome [8]
active: growth inhibition [4] 88%

C[C@H](Cc1ccc(CCc2ccc(C[C@@H](C)NC[C@H](O)c3cccc(Cl)c3)cc2)cc1)NC[C@H](O)c1cccc(Cl)c1
active: growth inhibition [1] 92% | inhibition [2] 100% | growth inhibition [4] 95%
inactive: inhibition [3] 2% | outcome [5] | outcome [6] | outcome [7] | outcome [8]

CCOc1cc(C(=O)NC2CCN(Cc3ccccc3)CC2)ccc1-c1nc2ccc(Cl)cc2[nH]1
inactive: inhibition [2] 10% | inhibition [3] -6% | outcome [5] | outcome [6] | outcome [7] | outcome [8]
active: growth inhibition [1] 84% | growth inhibition [4] 101%

CCc1ccccc1N1CCN(CCCC(=O)c2ccc(NC(=O)c3cc(Cl)cc(Cl)c3)cc2)CC1
inactive: growth inhibition [1] 46% | inhibition [2] 16% | inhibition [3] 1% | outcome [5] | outcome [6] | outcome [7] | outcome [8]
active: growth inhibition [4] 99%

Cc1ccccc1C1CCN(C2CCC(NC(=O)/C=C/c3cccc(F)c3F)CC2)CC1 (configuration not stated)
inactive: growth inhibition [1] 45% | inhibition [3] -3% | outcome [5] | outcome [6] | outcome [7] | outcome [8]
active: inhibition [2] 57% | growth inhibition [4] 89%

COc1cc(OCCCN(C)Cc2ccc(OC)c(OC)c2)ccc1NC(=O)c1cccc2c(=O)c3cccc(F)c3[nH]c12
inactive: inhibition [2] 10% | inhibition [3] -5% | outcome [5] | outcome [6] | outcome [7] | outcome [8]
active: growth inhibition [1] 62% | growth inhibition [4] 94%

O=C(Nc1cccc(CN2CCCN(CC3CCCCC3)CC2)c1)c1ccc(Cl)c(Cl)c1
inactive: growth inhibition [1] 15% | inhibition [2] 39% | inhibition [3] 7% | outcome [5] | outcome [6] | outcome [7] | outcome [8]
active: growth inhibition [4] 91%

FC(F)(F)CNc1nc(Nc2ccc3ncccc3c2)nc2[nH]ccc12
inactive: inhibition [2] 37% | inhibition [3] 0% | outcome [5] | outcome [6] | outcome [7] | outcome [8]
active: growth inhibition [1] 83% | growth inhibition [4] 87%

CC(C)[C@H]1C(=O)N(S(C)(=O)=O)[C@H]2CCN(C(=O)c3ccc(CN4CCCCC4)c([N+](=O)[O-])c3)[C@H]12
inactive: inhibition [2] 10% | inhibition [3] 3% | outcome [5] | outcome [6] | outcome [7] | outcome [8]
active: growth inhibition [1] 100% | growth inhibition [4] 100%

O=C(Nc1ccc(Oc2ccccc2)cc1)N[C@@H](Cc1ccc(O)cc1)C(=O)NC1CCN(Cc2ccc(O)c([N+](=O)[O-])c2)C1 (some centres not stated)
active: growth inhibition [4] 101%
inactive: growth inhibition [1] -3% | inhibition [2] -3% | inhibition [3] 2% | outcome [5] | outcome [6] | outcome [7] | outcome [8]

C=C[C@]1(C)C[C@@H](OC(=O)CS[C@H]2CN3CC[C@H]2C3)[C@@]2(C)C3C(=O)CC[C@@]3(CC[C@H]2C)[C@@H](C)[C@@H]1O (some centres not stated)
active: growth inhibition [1] 75% | growth inhibition [4] 91%
inactive: inhibition [2] 18% | inhibition [3] 4% | outcome [5] | outcome [6] | outcome [7] | outcome [8]

FC(F)(F)c1cc(Nc2ccc(Oc3ccccc3)cc2)c2cc(-c3ccncc3)ccc2n1
inactive: inhibition [2] -12% | inhibition [3] -2% | outcome [5] | outcome [6] | outcome [7] | outcome [8]
active: growth inhibition [1] 70% | growth inhibition [4] 102%

Fc1ccc2nc(-c3cccc(-c4cccc(CNCc5ccccc5)c4)c3)[nH]c2c1
active: growth inhibition [1] 52% | growth inhibition [4] 102%
inactive: inhibition [2] 24% | inhibition [3] -9% | outcome [5] | outcome [6] | outcome [7] | outcome [8]

COc1ccc2ncc(F)c(CCN3C[C@H](CNCc4ccc5oc(=O)ccc5c4)[C@H](O)C3)c2n1
active: growth inhibition [4] 89%
inactive: growth inhibition [1] 6% | inhibition [2] 18% | inhibition [3] 3% | outcome [5] | outcome [6] | outcome [7] | outcome [8]

CCOc1c(OC)ccc2c1CCN(CCN1CCC(CNC(=O)c3ccc(-c4ccc(C#N)cc4)cc3)CC1)C2
inactive: inhibition [2] 45% | inhibition [3] 7% | outcome [5] | outcome [6] | outcome [7] | outcome [8]
active: growth inhibition [1] 61% | growth inhibition [4] 92%

CC(O)C1CCCCN1C(=O)c1ccc(-c2ccc(-c3nc4ccc(F)cc4[nH]3)cc2)cc1 (configuration not stated)
active: growth inhibition [1] 99% | growth inhibition [4] 101%
inactive: inhibition [2] 43% | inhibition [3] -3% | outcome [5] | outcome [6] | outcome [7] | outcome [8]

Clc1ccccc1/C=C/c1cncnc1Nc1ccc2nc(Cc3ccccc3)[nH]c2c1
inactive: growth inhibition [1] 26% | inhibition [2] 4% | inhibition [3] -1% | outcome [5] | outcome [6] | outcome [7] | outcome [8]
active: growth inhibition [4] 96%

O=C(N[C@@H](Cc1ccccc1)C(=O)O)c1cc(-c2ccc(F)cc2)no1 (tested in a mixture with another compound)
active: growth inhibition [4] 96%
inactive: growth inhibition [1] 49% | inhibition [2] -2% | inhibition [3] -3% | outcome [5] | outcome [6] | outcome [7] | outcome [8]

O=S(=O)(NCCN1CCCC1)c1ccc(-c2ccc(CNCc3ccc(F)cc3)cc2)s1
inactive: growth inhibition [1] 44% | inhibition [2] 42% | inhibition [3] 6% | outcome [5] | outcome [6] | outcome [7] | outcome [8]
active: growth inhibition [4] 101%

CCCNCc1ccc(-c2ccc(CN(CCOC)C(=O)CCc3ccc(OC)cc3)cc2)nc1
inactive: growth inhibition [1] 29% | inhibition [2] 11% | inhibition [3] -1% | outcome [5] | outcome [6] | outcome [7] | outcome [8]
active: growth inhibition [4] 98%

COc1cc(NC(=O)/C=C/c2cccc3ccoc23)ccc1OCCN(C(C)C)C(C)C
inactive: growth inhibition [1] 5% | inhibition [2] 22% | inhibition [3] 2% | outcome [5] | outcome [6] | outcome [7] | outcome [8]
active: growth inhibition [4] 90%

COc1ccccc1CCNc1nc(C)cc(NCCC(=O)Nc2ccccc2)n1
inactive: growth inhibition [1] 24% | inhibition [2] 7% | inhibition [3] 0% | outcome [5] | outcome [6] | outcome [7] | outcome [8]
active: growth inhibition [4] 101%

O=C1CCCN1CCCNCc1cccc(-c2cccc(-c3nc4ccc(C(F)(F)F)cc4[nH]3)c2)c1
active: growth inhibition [1] 90% | growth inhibition [4] 101%
inactive: inhibition [2] 28% | inhibition [3] -3% | outcome [5] | outcome [6] | outcome [7] | outcome [8]

CCOc1ccc2nc3cc(NC(=O)c4ccco4)ccc3c(N)c2c1
active: growth inhibition [1] 56% | growth inhibition [4] 101%
inactive: inhibition [2] 36% | inhibition [3] -1% | outcome [5] | outcome [6] | outcome [7] | outcome [8]

COc1cccc(NC(=O)Nc2cc(C)nc3ccccc23)c1
inactive: growth inhibition [1] 48% | inhibition [2] 2% | inhibition [3] -1% | outcome [5] | outcome [6] | outcome [7] | outcome [8]
active: growth inhibition [4] 100%

CC(=O)N(C)C1CCN(Cc2ccc(-c3ccc(-c4nc5ccc(F)cc5[nH]4)s3)cc2)C1 (configuration not stated)
active: growth inhibition [4] 98%
inactive: growth inhibition [1] 22% | inhibition [2] 46% | inhibition [3] 1% | outcome [5] | outcome [6] | outcome [7] | outcome [8]

N=C(N)c1ccc(NC(=O)Cc2nc3ccc(C(=N)N)cc3[nH]2)cc1
inactive: inhibition [2] 4% | inhibition [3] 2% | outcome [5] | outcome [6] | outcome [7] | outcome [8]
active: growth inhibition [1] 81% | growth inhibition [4] 87%

COc1ccc(-c2ccc(NC(=O)c3ccccc3)cc2)cc1CN1CCCN(C)CC1
inactive: growth inhibition [1] 17% | inhibition [2] 24% | inhibition [3] 3% | outcome [5] | outcome [6] | outcome [7] | outcome [8]
active: growth inhibition [4] 92%

CCc1c(C)nc(-n2nc(C)cc2NC(=O)C(CC)c2ccccc2)[nH]c1=O (configuration not stated)
active: growth inhibition [1] 93% | growth inhibition [4] 97%
inactive: inhibition [2] 41% | inhibition [3] -1% | outcome [5] | outcome [6] | outcome [7] | outcome [8]
